{
  "source": "PubChem BioAssay AID504550",
  "about": "(Sanford-Burnham Center for Chemical Genomics, 2011)",
  "note": "This is one part of the list. Activity calls are given as the source filed them.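 Rule for the calls: active = mean activation at 20 µM of at least 40%; inactive = the rest.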",
  "data": [
    {"biological_target": "Neurotensin receptor type 1 (Homo sapiens) (UniProt P30989)", "sequence (P30989 whole entry, looked up)": "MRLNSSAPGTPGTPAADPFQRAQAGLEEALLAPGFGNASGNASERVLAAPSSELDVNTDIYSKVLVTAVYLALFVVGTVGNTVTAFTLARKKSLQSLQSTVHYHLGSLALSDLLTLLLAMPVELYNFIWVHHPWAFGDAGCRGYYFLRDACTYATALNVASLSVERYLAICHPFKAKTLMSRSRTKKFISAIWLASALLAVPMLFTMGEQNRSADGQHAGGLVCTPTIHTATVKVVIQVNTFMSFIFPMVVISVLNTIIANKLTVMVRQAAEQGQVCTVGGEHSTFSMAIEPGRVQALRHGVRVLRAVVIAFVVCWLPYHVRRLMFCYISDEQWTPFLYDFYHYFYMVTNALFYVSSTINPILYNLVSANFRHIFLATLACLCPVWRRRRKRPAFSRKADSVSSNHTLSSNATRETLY", "assay": "NTR1 agonists, single-dose retest, confirmation, imaging, U2OS cells, beta-arrestin-GFP, single concentration (AID 504550);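 note: 0% = DMSO without peptide and 100% = 100 nM NTR1 peptide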", "conditions": "NTR1-U2OS beta-arrestin-GFP translocation imaging; at 20 µM; active compounds read high", "values": [
      {"smiles": "O=C(N/N=C/c1ccc(OC(=O)c2ccccc2Cl)cc1)c1ccc(O)cc1", "activation": "50.1% (active)"},
      {"smiles": "Cc1cccc(-c2nc(Nc3ccc(O)cc3)c3ccccc3n2)c1", "activation": "31.3% (inactive)"},
      {"smiles": "Cc1cccc(-n2c(SCC(N)=O)nc3c(c2=O)C2(CCCCC2)Cc2ccccc2-3)c1", "activation": "22.7% (inactive)"},
      {"smiles": "OC(CN=c1sc2ccccc2n1CC(O)COc1ccccc1)COc1ccccc1", "note": "(stereo not given)", "activation": "18.2% (inactive)"},
      {"smiles": "O=C(/C=C/c1ccc(Cl)c([N+](=O)[O-])c1)c1cccnc1", "activation": "49.5% (active)"},
      {"smiles": "O=C(/C(=C/c1cccc(Cl)c1)c1nc2ccccc2[nH]1)c1ccccc1", "activation": "62.5% (active)"},
      {"smiles": "CC(C)Oc1c(Br)cc(Br)cc1/C=N/NC(N)=S", "activation": "26.4% (inactive)"},
      {"smiles": "O=c1oc2ccccc2cc1-c1csc(Nc2ccc(O)cc2)n1", "activation": "10.5% (inactive)"},
      {"smiles": "COc1cccc(/C=N/Nc2cc(C)nc(-c3ccccc3O)n2)c1O", "activation": "36.7% (inactive)"},
      {"smiles": "CCCCCCCCCCOC(=O)Cn1c(COc2cccc(OC)c2)[n+](C)c2ccccc21", "activation": "71.8% (active)"},
      {"smiles": "COc1ccc(C(C[N+](=O)[O-])n2nc(C)cc2C)cc1", "note": "(stereo not given)", "activation": "52.4% (active)"},
      {"smiles": "Nc1nc(Nc2ccccc2F)nc(NC2CCCCC2)c1[N+](=O)[O-]", "activation": "13.2% (inactive)"},
      {"smiles": "Cc1ccc(NC(=O)COc2coc(CN3CCc4ccccc4C3)cc2=O)cc1Cl", "activation": "-2.38% (inactive)"},
      {"smiles": "CC(C)(C)OC(=O)N1CCC(NC(=O)c2[nH]cnc2C(=O)N[C@@H](Cc2ccccc2)C(=O)OCc2ccccc2)CC1", "activation": "51.5% (active)"},
      {"smiles": "CCCCNc1c(-c2cccc(Sc3ccc(OC)cc3)c2)nc2ccccn12", "activation": "68.2% (active)"},
      {"smiles": "CCOC(=O)CSC1=C(C#N)C(c2ccco2)C(C(=O)OCc2ccccc2)=C(C)N1", "note": "(stereo not given)", "activation": "7.17% (inactive)"},
      {"smiles": "CN1/C(=C\\C(=O)c2oc3ccccc3c2N)C(C)(C)c2ccccc21", "activation": "15% (inactive)"},
      {"smiles": "O=C(N/N=C/c1c(Cl)[nH]c2ccccc12)c1sc2ccccc2c1Cl", "activation": "21.7% (inactive)"},
      {"smiles": "CC(C)Cn1c(N)c(C(=O)NCc2cccs2)c2nc3ccccc3nc21", "activation": "21% (inactive)"},
      {"smiles": "CC(C)c1ccccc1OCC(O)CN(CC(O)COc1cccc2ccccc12)C(C)C", "note": "(stereo not given)", "activation": "15.3% (inactive)"}
    ]}
  ]
}
